According to the supplement of paper PMC10849652:
Targets with a hit are over-represented here; the source holds about 7,900 in all. About 0.6% of all pairs of compound and target were hits. A number with no mark means an inactive call.

Experiments:
Assay in all cases: log2 fold change, soluble protein after heating vs DMSO (PISA); higher = thermal stabilisation; K562 cells, 10 uM, 30 min; active = over 0.2 and 3.5 SD of the protein, either way, in both replicates (recomputed)
[1] = compound: CN1CCN(CCOc2cc(OC3CCOCC3)c3c(Nc4c(Cl)ccc5c4OCO5)ncnc3c2)CC1 [saracatinib]
How it was run: (§1)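 For each measurement, 10 μM compound was applied for 30 min to K562 cells at 2×10^6 cells/mL. Aliquots were heated for 3 min across 48°C-58°C, pooled, and extracted in PBS with 0.5% NP-40 at 4°C; the supernatant after 21,000xg for 90 min was soluble protein. This was quantified by TMTpro 16plex LC-MS/MS with channel sums equalised, and thermal stability was reported relative to control samples from duplicates, on a log2 fold-change scale.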

[2] = compound: CN1CCN(c2nc(C3=C(c4c[nH]c5ccccc45)C(=O)NC3=O)c3ccccc3n2)CC1 [sotrastaurin]
How it was run: as §1

[3] = compound: CN1CC[C@H](c2c(O)cc(O)c3c(=O)cc(-c4ccccc4Cl)oc23)[C@H](O)C1 [alvocidib]
How it was run: as §1

[4] = compound: CN1CCc2c(c3ccccc3n2Cc2ccc(C(=O)NO)cc2)C1 [Tubastatin A]
How it was run: as §1

[5] = compound: CNC(=O)c1ccc(Nc2ncc(C(F)(F)F)c(NCc3nccnc3N(C)S(C)(=O)=O)n2)cc1 [defactinib]
How it was run: as §1

[6] = compound: CNCc1ccc(-c2[nH]c3cc(F)cc4c3c2CCNC4=O)cc1 [rucaparib]
How it was run: as §1

[7] = compound: CNc1nc(-c2ccc3c(N)n[nH]c3c2)cc(N2C[C@@H](C(=O)NC3CCCCC3)CC[C@H]2C)n1
How it was run: as §1

[8] = compound: COC(=O)N[C@@H](C)CNc1nccc(-c2cn(C(C)C)nc2-c2cc(Cl)cc(NS(C)(=O)=O)c2F)n1 [encorafenib]
How it was run: as §1

[9] = compound: COC(=O)[C@H](CCSC)NC(=O)C1=C(C=C(C=C1)NC[C@H](CS)N)C2=CC=CC=C2
How it was run: as §1

[10] = compound: CNC(=O)C1=CC=CC=C1NC2=NC(=NC=C2Cl)NC3=C(C=C(C=C3)N4CCOCC4)OC
How it was run: as §1

Chain of UniProt O76062 (O76062 whole entry, looked up): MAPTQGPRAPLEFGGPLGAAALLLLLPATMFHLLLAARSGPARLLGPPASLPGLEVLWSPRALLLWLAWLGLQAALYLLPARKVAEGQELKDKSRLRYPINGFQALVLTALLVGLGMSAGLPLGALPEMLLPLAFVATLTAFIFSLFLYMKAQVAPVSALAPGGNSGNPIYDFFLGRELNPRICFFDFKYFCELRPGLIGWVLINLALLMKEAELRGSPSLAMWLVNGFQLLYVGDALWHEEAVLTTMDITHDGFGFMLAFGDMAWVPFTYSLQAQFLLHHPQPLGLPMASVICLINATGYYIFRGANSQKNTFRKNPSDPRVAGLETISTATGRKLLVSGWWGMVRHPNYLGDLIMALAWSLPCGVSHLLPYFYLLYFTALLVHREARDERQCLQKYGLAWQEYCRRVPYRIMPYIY
Chain of UniProt Q9NS93 (Q9NS93 whole entry, looked up): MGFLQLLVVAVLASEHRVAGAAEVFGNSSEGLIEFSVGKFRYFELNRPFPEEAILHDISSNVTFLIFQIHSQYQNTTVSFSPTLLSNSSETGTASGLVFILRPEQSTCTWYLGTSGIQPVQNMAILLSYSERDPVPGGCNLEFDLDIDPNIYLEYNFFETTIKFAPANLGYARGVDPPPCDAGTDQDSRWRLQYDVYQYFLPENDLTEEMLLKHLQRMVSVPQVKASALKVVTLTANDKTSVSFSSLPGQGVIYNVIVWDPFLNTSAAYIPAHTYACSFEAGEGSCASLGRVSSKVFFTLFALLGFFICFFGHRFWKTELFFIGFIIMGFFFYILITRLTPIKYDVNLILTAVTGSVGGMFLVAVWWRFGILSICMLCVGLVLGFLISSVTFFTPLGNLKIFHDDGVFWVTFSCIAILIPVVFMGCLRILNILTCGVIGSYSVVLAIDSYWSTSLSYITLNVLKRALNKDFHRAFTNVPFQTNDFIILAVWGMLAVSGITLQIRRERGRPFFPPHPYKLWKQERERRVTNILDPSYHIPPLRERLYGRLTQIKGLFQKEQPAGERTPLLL
Chain of UniProt P35711 (P35711 whole entry, looked up): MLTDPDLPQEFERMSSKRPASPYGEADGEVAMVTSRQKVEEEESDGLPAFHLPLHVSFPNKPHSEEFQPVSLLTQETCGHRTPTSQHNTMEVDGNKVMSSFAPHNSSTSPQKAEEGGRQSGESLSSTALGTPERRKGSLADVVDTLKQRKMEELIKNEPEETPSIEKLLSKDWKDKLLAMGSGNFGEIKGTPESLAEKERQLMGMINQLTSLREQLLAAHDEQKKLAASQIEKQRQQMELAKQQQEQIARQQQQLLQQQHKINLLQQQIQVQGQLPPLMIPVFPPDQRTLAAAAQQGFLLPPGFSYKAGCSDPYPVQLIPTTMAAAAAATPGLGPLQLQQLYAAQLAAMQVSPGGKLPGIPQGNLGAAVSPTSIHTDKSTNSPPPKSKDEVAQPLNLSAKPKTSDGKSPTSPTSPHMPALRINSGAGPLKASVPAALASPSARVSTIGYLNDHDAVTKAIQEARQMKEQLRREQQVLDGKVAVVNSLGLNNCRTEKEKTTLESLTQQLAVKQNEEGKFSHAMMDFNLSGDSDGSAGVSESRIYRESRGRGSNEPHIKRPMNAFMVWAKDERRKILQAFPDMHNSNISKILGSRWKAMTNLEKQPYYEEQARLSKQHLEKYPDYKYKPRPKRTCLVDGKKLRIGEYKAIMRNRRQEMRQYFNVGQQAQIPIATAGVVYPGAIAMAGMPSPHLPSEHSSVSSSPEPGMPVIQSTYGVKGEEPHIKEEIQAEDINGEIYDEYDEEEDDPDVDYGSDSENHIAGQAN
Chain of UniProt Q9UHD2 (Q9UHD2 whole entry, looked up): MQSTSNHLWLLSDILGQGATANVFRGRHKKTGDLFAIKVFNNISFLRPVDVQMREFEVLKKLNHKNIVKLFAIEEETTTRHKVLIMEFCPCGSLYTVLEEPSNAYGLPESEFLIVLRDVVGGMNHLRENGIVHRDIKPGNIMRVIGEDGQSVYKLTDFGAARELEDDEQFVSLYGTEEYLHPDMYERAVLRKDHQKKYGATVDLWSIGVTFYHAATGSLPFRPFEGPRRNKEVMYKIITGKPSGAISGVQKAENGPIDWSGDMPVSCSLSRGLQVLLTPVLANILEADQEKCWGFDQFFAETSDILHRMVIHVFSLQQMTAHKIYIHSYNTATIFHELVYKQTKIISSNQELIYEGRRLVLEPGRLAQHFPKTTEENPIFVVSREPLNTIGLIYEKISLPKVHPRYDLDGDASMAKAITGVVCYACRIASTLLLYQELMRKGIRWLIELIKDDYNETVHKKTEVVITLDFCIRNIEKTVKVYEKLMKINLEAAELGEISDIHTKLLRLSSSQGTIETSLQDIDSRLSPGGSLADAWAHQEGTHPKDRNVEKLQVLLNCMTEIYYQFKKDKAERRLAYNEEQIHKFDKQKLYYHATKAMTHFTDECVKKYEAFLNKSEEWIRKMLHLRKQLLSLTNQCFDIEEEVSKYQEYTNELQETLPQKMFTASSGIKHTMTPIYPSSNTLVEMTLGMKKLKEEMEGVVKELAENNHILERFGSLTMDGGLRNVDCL
Chain of UniProt Q9NXE4 (Q9NXE4 whole entry, looked up): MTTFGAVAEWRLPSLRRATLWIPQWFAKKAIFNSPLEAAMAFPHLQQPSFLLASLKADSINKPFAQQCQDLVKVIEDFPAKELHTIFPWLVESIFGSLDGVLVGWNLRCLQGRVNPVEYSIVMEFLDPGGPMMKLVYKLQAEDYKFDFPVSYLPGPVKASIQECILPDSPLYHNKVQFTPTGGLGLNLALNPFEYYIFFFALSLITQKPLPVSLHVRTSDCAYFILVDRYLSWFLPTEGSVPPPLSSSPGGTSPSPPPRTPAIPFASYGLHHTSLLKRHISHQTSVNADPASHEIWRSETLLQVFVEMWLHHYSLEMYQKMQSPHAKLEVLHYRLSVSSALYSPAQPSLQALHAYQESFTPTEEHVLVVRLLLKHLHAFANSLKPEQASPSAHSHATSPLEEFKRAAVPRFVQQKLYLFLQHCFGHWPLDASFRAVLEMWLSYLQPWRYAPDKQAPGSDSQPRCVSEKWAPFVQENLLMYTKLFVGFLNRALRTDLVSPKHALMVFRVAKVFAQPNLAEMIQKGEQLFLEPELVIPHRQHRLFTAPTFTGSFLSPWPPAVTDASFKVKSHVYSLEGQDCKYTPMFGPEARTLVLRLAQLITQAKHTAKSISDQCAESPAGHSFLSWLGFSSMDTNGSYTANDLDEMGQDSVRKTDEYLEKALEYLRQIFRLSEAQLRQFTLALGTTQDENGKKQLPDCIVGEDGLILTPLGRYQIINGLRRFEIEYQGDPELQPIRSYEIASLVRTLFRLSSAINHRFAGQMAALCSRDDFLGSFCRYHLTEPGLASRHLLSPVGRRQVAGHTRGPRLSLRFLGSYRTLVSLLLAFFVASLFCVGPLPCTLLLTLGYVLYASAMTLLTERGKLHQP
Chain of UniProt Q8N9U0 (Q8N9U0 whole entry, looked up): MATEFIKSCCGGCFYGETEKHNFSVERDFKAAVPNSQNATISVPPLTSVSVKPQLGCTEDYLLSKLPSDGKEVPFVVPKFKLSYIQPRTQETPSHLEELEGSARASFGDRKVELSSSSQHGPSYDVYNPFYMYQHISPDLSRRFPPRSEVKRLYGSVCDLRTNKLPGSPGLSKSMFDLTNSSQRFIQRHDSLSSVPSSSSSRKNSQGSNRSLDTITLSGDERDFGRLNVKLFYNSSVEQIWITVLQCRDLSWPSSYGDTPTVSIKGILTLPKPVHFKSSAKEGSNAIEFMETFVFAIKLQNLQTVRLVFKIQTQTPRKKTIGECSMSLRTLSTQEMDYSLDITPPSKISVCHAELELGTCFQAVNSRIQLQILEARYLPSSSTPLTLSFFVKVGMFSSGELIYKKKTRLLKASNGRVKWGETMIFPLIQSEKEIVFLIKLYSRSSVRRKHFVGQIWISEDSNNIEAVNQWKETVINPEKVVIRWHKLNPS
Chain of UniProt P36956 (P36956 whole entry, looked up): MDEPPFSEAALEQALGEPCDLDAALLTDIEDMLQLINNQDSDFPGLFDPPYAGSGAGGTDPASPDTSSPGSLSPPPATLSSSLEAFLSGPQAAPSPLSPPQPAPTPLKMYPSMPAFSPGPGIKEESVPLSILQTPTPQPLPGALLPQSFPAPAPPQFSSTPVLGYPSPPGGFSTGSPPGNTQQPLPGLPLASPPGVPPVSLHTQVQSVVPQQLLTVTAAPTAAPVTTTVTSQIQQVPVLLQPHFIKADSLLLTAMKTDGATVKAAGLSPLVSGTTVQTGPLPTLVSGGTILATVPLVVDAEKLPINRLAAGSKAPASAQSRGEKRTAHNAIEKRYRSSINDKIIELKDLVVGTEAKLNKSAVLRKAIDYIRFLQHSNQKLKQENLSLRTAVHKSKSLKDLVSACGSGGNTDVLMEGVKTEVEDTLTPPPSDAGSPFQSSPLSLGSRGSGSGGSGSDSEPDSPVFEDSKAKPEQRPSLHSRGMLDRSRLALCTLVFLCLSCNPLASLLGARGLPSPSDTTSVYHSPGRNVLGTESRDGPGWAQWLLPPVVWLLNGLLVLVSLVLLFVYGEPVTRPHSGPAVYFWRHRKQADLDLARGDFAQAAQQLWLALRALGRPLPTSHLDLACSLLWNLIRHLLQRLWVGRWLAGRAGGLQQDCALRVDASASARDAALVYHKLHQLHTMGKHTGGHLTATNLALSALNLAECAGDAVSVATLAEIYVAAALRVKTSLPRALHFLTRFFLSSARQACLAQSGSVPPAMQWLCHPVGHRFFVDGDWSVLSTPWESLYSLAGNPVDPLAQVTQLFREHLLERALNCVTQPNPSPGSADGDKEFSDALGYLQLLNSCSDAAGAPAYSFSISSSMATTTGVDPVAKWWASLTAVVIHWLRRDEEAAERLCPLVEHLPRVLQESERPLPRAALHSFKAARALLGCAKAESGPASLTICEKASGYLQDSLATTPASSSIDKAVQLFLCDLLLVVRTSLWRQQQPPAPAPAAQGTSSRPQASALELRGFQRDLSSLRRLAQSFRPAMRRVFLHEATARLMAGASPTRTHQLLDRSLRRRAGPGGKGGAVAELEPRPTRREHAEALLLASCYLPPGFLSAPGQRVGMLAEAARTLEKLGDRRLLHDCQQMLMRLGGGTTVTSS

Target	log2 fold change [1]	log2 fold change [2]	log2 fold change [3]	log2 fold change [4]	log2 fold change [5]	log2 fold change [6]	log2 fold change [7]	log2 fold change [8]	log2 fold change [9]	log2 fold change [10]
SMARCB1 (UniProt Q12824)	-0.09	-0.192	-0.106	0.016	-0.158	0.809 (active)	-0.009	-0.247	0.144	–
TM7SF3 (UniProt Q9NS93)	0.072	0.035	0.068	-0.082	–	-0.077	-0.011	0.089	–	0.039
STAT5A (UniProt P42229)	-0.093	-0.14	-0.151	0.088	-0.273	0.006	0.054	0.088	-0.059	-0.001
STARD9 (UniProt Q9P2P6)	0.051	-0.316	-0.337	0.122	0.144	-0.005	0.103	0.048	-0.03	-0.344
STARD7 (UniProt Q9NQZ5)	-0.021	0.041	-0.122	-0.005	-0.047	-0.009	-0.014	0.03	-0.043	-0.012
TBC1D10B (UniProt Q4KMP7)	-0.025	-0.036	-0.036	0.001	-0.008	0.094	0.009	0.048	-0.023	-0.015
SRFBP1 (UniProt Q8NEF9)	0.038	-0.01	0.096	0.084	–	0.446 (active)	-0.15	-0.057	–	0.052
TANK (UniProt Q92844)	0.118	0.033	0.081	0.03	0.045	-0.016	0.052	0.064	-0.03	0.236
SLIRP (UniProt Q9GZT3)	-0.068	-0.141	-0.143	0.019	-0.005	0.148	-0.185	-0.094	0.096	-0.045
SUMO1 (UniProt P63165)	-0.112	0.011	0.12	-0.073	-0.067	0.056	-0.09	-0.029	0.028	0.022
TBC1D2 (UniProt Q9BYX2)	–	–	–	–	–	0.264	–	0.122	–	–
TEX30 (UniProt Q5JUR7)	-0.065	–	-0.177	0.022	-0.096	–	-0.026	–	0.017	0.015
STK17B (UniProt O94768)	–	–	–	–	–	–	–	–	–	-1.03 (active)
SLC9A6 isoform 3 (UniProt Q92581)	0.128	–	-0.044	0.04	–	0.165	-0.107	-0.162	–	0.104
SSBP4 (UniProt Q9BWG4)	0.409 (active)	0	–	0.038	–	0.022	0.031	-0.18	–	-0.184
SPIN4 (UniProt Q56A73)	–	–	–	–	–	–	–	–	–	-0.199
SPIRE1 (UniProt Q08AE8)	–	–	0.153	0.141	0.047	0.035	–	-0.105	-0.074	-0.166
SNRK (UniProt Q9NRH2)	-0.092	0.003	–	–	–	-0.099	0.011	0.002	–	–
TDP1 (UniProt Q9NUW8)	–	–	-0.028	–	–	–	–	–	–	-0.041
SP2 (UniProt Q02086)	0.09	0.091	–	–	–	0.324	-0.132	-0.025	–	–
SRC isoform 2 (UniProt P12931)	–	-0.167	-0.061	-0.108	-0.077	-0.343	0.007	0.082	0.188	-0.069
SSBP4 (UniProt U3KPY3)	–	–	–	–	-0.189	–	–	–	-0.121	–
SMPD4 isoform 2 (UniProt Q9NXE4)	0.028	–	-0.07	-0.054	0.094	–	0.02	–	-0.19	–
TBC1D20 isoform 3 (UniProt Q96BZ9)	–	0.053	-0.428	–	-0.044	0.05	–	0.074	-0.068	0.004

Target	log2 fold change [1]	log2 fold change [2]	log2 fold change [3]	log2 fold change [4]	log2 fold change [5]	log2 fold change [6]	log2 fold change [7]	log2 fold change [8]	log2 fold change [9]	log2 fold change [10]
SLC35B4 (UniProt Q969S0)	–	0.012	–	0.014	0.086	0.036	–	-0.015	-0.146	0.046
SYK (UniProt P43405)	-0.151	–	-0.168	0.355	0.249	0.258	0.03	0.112	-0.012	-0.113
TCOF1 isoform 6 (UniProt Q13428)	–	-0.094	0.104	-0.103	0.027	-0.022	–	0.162	-0.053	-0.149
SREBF1 isoform 4 (UniProt P36956)	0.077	–	–	–	–	-0.164	0.045	0.044	–	0.033
SLC38A7 (UniProt Q9NVC3)	–	0.152	-0.137	-0.177	-0.126	0.004	–	0.016	-0.261	-0.052
TM7SF2 (UniProt O76062)	0.069	-0.142	-0.048	–	-0.006	–	0.018	–	-0.096	-0.043
SMARCA4 (UniProt P51532)	-0.303	-0.086	-0.068	–	0.134	0.099	-0.091	0.049	0.022	-0.17
SLC8B1 (UniProt Q6J4K2)	0.036	–	0.012	–	0.029	–	-0.176	–	-0.028	-0.019
TCOF1 isoform 3 (UniProt Q13428)	–	0.326	–	0.054	–	-0.065	–	-0.084	–	-0.007
THAP9 (UniProt Q9H5L6)	0.039	–	-0.087	–	–	–	0.186	–	–	–
SRXN1 (UniProt Q9BYN0)	–	0.019	0.015	0.209	-0.283	0.111	–	-0.008	0.022	–
SLC46A1 (UniProt Q96NT5)	–	–	0.193	0.067	0.034	-0.081	–	-0.051	-0.011	0.085
SLC39A1 (UniProt Q9NY26)	–	–	0.072	–	–	–	–	–	–	-0.129
TBK1 (UniProt Q9UHD2)	-0.026	-0.063	–	-0.014	0.079	0.106	-0.013	0.049	0.001	0.536 (active)
TAOK2 (UniProt Q9UL54)	–	–	–	-0.003	–	-0.012	–	-0.028	–	0.244
SUPT5H isoform 2 (UniProt O00267)	–	–	–	–	-0.005	–	–	–	-0.058	–
SRSF9 (UniProt Q13242)	0.022	-0.015	0.27	–	0.276	0.376	0.097	0.149	-0.024	-0.145
SSB (UniProt E7ERC4)	-0.05	–	–	–	-0.205	–	0.018	–	-0.092	–
TBP (UniProt P20226)	0.316	–	0.119	-0.014	-0.003	0.088	-0.158	0.019	-0.071	–
SPAG9 isoform 4 (UniProt O60271)	–	-0.171	0.037	-0.103	0.018	0.113	–	0.022	0.088	0.081
TC2N (UniProt Q8N9U0)	-0.215	–	–	0.308	-0.341	–	-0.064	–	-0.096	–
SNX2 isoform 2 (UniProt O60749)	-0.002	0.003	-0.078	–	-0.155	0.024	0.176	-0.141	0.097	–
SOX5 (UniProt P35711)	–	-0.014	-0.163	0.263	-0.224	–	–	–	0.064	-0.053
TK1 (UniProt K7ERV3)	0.037	0.011	-0.009	-0.013	0	–	-0.058	–	-0.003	–
